Data: PubChem BioAssay
Calls of active or inactive are those of the source.

Assays:
[1] = E. coli DRC41 culture turbidity changes, primary screen, E. coli filamentation inducer project, strain DRC41, OD650, 48 h (AID 1152);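 further: E. coli MC1000 strain DRC41 lacking acrAB efflux pump and sulA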; details: E. coli DRC41 (acrAB sulA), higher = more signal, called active from +8 up or from −8 down
[2] = small-molecule binders of probe aLefty1, primary screen, biochemical, small-molecule microarray, 635/667 nm fluorescence (AID 1153); details: higher = more signal;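 further: score merges spot fluorescence with signal-to-noise ratio from the scanned slide images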
[3] = PSAC antagonists in infected red cells, primary screen, cell-based, P. falciparum Indochina, OD700, 1 h (AID 1154); details: P. falciparum Indochina infected RBC osmotic lysis, higher = more signal, called active from +8 up or from −8 down
[4] = PSAC antagonists in infected red cells, primary screen, cell-based, P. falciparum Indochina, OD700, 2 h (AID 1155);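 further: lysis reports solute entry through the parasite surface anion channel PSAC; channel blockers reduce lysis of infected cells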; details: P. falciparum Indochina infected erythrocytes, osmotic lysis OD700; higher = more signal, called active from +8 up or from −8 down
[5] = osmotic lysis modulators in infected erythrocytes, primary screen, PSAC antagonist project, cell-based, P. falciparum Indochina, OD700, 3 h (AID 1156); details: higher = more signal, called active from +8 up or from −8 down
[6] = PSAC antagonists in infected red cells, primary screen, cell-based, P. falciparum Indochina, OD700, 18 h (AID 1157); details: P. falciparum Indochina infected erythrocytes, osmotic lysis OD700, 18 h; higher = more signal, called active from +8 up or from −8 down
[7] = modulators of S6 phosphorylation in cells, primary screen, cell-based, A549, cytoblot, luminescence, serum-stimulated (AID 1158); details: A549 phospho-S6 cytoblot, 5 h, higher = more signal;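 further: serum-stimulated A549 lung adenocarcinoma cells; signal is phosphorylated S6 detected by cytoblot immunostaining with HRP secondary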
[8] = biological target: NADPH oxidase 2 (Homo sapiens) (UniProt P04839); test: NOX2-dependent H2O2 signal modulators, primary screen, NOX inhibitor project, cell-based, HEK293-NOX2, PMA-stimulated, Amplex Red fluorescence (AID 1159); details: 45 min, higher = more signal, called active from +8 up or from −8 down; further: test concentration not given here
[9] = biological target: NADPH oxidase 4 (Homo sapiens) (UniProt Q9NPH5); test: NOX4-dependent H2O2 signal modulators, primary screen, NOX inhibitor project, cell-based, HEK293-NOX4, tetracycline-induced, Amplex Red fluorescence (AID 1160); details: 45 min, higher = more signal, called active from +8 up or from −8 down
[10] = biological target: NADPH oxidase 5 (Homo sapiens) (UniProt Q96PH1); test: NOX5-dependent H2O2 signal modulators, primary screen, NOX inhibitor project, cell-based, HEK293-NOX5, Amplex Red fluorescence (AID 1161); details: HEK293-NOX5, ionomycin, 45 min, higher = more signal
Sequence of NADPH oxidase 5 (Homo sapiens) (Q96PH1 whole entry, looked up): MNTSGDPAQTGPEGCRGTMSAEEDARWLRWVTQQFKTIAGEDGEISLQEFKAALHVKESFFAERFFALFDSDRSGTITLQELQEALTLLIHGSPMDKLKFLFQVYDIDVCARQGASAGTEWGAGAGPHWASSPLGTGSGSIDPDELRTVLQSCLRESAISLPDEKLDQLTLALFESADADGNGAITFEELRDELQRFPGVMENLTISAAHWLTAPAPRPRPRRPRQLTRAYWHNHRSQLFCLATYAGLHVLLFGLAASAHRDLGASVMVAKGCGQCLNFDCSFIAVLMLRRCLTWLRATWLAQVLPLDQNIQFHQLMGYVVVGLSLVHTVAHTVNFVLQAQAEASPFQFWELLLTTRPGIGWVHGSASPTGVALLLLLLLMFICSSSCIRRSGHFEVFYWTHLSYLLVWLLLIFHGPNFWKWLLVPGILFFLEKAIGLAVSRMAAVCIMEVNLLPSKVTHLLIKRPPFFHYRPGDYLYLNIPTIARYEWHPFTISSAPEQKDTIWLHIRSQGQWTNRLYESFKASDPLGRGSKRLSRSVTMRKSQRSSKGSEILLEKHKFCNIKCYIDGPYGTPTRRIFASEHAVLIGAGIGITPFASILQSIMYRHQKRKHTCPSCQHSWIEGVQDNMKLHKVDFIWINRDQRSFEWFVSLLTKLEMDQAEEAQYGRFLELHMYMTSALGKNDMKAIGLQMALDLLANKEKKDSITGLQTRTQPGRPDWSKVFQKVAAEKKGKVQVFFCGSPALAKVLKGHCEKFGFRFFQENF

Sequence of NADPH oxidase 2 (Homo sapiens) (P04839 whole entry, looked up): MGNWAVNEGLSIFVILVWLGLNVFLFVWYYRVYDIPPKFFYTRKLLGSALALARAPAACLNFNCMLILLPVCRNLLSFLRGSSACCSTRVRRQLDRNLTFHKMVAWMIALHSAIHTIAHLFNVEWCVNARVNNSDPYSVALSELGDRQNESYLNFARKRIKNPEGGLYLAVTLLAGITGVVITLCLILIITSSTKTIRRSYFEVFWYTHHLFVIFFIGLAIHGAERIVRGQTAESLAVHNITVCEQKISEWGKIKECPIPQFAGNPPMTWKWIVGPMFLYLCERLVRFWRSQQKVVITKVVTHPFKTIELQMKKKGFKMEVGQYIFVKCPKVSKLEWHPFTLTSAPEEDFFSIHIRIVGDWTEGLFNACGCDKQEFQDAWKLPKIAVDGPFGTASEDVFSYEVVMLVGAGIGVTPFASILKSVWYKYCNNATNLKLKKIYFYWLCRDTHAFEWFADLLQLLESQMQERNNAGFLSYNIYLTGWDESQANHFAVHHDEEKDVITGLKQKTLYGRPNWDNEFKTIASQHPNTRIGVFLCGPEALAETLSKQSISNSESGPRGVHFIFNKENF
Sequence of NADPH oxidase 4 (Homo sapiens) (Q9NPH5 whole entry, looked up): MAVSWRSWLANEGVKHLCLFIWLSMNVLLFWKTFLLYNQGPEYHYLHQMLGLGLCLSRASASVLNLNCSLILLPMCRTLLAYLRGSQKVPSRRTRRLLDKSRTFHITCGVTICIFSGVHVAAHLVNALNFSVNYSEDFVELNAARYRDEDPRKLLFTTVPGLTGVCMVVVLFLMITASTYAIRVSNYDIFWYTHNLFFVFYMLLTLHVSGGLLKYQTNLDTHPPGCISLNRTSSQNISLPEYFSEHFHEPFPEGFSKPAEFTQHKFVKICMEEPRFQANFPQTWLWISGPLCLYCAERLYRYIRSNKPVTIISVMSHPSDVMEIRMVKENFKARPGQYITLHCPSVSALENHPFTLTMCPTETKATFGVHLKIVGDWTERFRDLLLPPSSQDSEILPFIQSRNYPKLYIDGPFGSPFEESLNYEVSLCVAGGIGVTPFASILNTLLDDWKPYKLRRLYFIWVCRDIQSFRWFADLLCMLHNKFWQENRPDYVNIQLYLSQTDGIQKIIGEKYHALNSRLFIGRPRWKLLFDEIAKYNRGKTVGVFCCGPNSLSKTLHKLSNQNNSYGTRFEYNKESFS

SMILES | z-score [1] | composite z-score [2] | z-score [3] | z-score [4] | z-score [5] | z-score [6] | z-score [7] | z-score [8] | z-score [9] | z-score [10]
O=c1n(Cc2cc3c(cc2Cl)OCO3)c(=O)n2n1CC[C@@H]1C(=NOC[C@@H](O)COCc3ccco3)[C@H]3O[C@H]3[C@@H](O)[C@@H]12 | -0.289 (inactive) | 0.175 | 0.0384 (inactive) | 0.012 (inactive) | -0.258 (inactive) | -0.138 (inactive) | 0.393 | 0.0338 (inactive) | -1.95 (inactive) | -0.278
CCOC(=O)NN=C1C[C@@H](O)[C@@H](O)[C@@H]2[C@@H]3C(=O)N(c4ccc(F)cc4F)C(=O)[C@@H]3CC[C@@H]12 | -0.588 (inactive) | 0.197 | 1.73 (inactive) | 0.719 (inactive) | 0.171 (inactive) | 0.0581 (inactive) | -0.561 | 0.992 (inactive) | 0.605 (inactive) | -0.407
Cc1ccc(S(=O)(=O)N[C@@H]2COC(=O)[C@@H](C)COC(=O)CC=C[C@H]2C)cc1 | -0.891 (inactive) | -0.103 | 0.124 (inactive) | 0.279 (inactive) | -0.305 (inactive) | -0.113 (inactive) | -0.0223 | -1.19 (inactive) | -1.59 (inactive) | -0.728
CC(CCN1CCCCc2nc(C)c(C)cc21)=NOC[C@@H](C)[C@H](OCc1ccccc1)C(C)C | -0.605 (inactive) | -0.502 | -0.0226 (inactive) | -1.71 (inactive) | 0.167 (inactive) | -1.99 (inactive) | 1.08 | -1.86 (inactive) | -0.629 (inactive) | -3.18
CCc1cc2c(nc1CC)CCN(CCC(C)=NO[C@@H](C)c1cn([C@H](CO)Cc3ccccc3)nn1)C2 | 0.0933 (inactive) | -0.0011 | 4.48 (inactive) | 0.586 (inactive) | -0.0919 (inactive) | 0.49 (inactive) | 0.434 | -1.4 (inactive) | 0.033 (inactive) | 0.858
C[C@H]1Cc2c(COc3ccccc3)nc3c(c2CO1)CN(CCOc1ccccc1)CC3 | 0.49 (inactive) | 0.2 | 3.74 (inactive) | 0.484 (inactive) | 1.68 (inactive) | 0.908 (inactive) | 0.44 | 0.539 (inactive) | 0.191 (inactive) | -0.00428
C#CCCCON=C1C[C@@H](O)[C@@H](O)[C@@H]2[C@@H]3C(=O)N(C(C)(C)C)C(=O)[C@@H]3CC[C@@H]12 | -0.441 (inactive) | 0.308 | 3.54 (inactive) | 1.28 (inactive) | 0.158 (inactive) | 0.305 (inactive) | 0.929 | 0.934 (inactive) | 1.27 (inactive) | -0.106
CO[C@H]1COC(=O)CC=C[C@H](C)[C@@H](OC)COC(=O)[C@H](C)COC(=O)CC=C[C@@H]1C | 0.79 (inactive) | -0.146 | -0.0428 (inactive) | 0.202 (inactive) | 0.523 (inactive) | 0.13 (inactive) | 0.333 | -0.165 (inactive) | 0.297 (inactive) | -0.12
CON=Cc1ccc(C(=O)N2[C@H](c3ccc(C)cc3)[C@@H](C)CC[C@H]2C(=O)OC)cc1 | -0.134 (inactive) | -0.147 | 1.65 (inactive) | 1.25 (inactive) | 0.0014 (inactive) | 1.1 (inactive) | -0.0424 | -0.88 (inactive) | -0.304 (inactive) | -0.376
CCOC(=O)NN=C1C[C@@H](O)[C@@H](O)[C@@H]2[C@@H]3C(=O)N(Cc4ccccc4)C(=O)[C@@H]3CC[C@H]12 | -0.356 (inactive) | -0.332 | 1.39 (inactive) | -0.673 (inactive) | -0.0654 (inactive) | -1.36 (inactive) | 0.577 | 1.15 (inactive) | 0.547 (inactive) | 0.0313
CCN1C(=O)[C@H]2[C@H]3[C@H](O)[C@H](O)CC(=O)[C@H]3CC[C@H]2C1=O | 0.115 (inactive) | -0.0603 | -0.0957 (inactive) | 0.143 (inactive) | -0.669 (inactive) | 0.0097 (inactive) | -0.276 | -0.676 (inactive) | 0.471 (inactive) | -0.156
C#CCCCON=C1C[C@@H](O)[C@@H](O)[C@@H]2[C@@H]3C(=O)N(CCC(=O)OCC)C(=O)[C@@H]3CC[C@H]12 | 0.756 (inactive) | 0.105 | 1.08 (inactive) | -1.4 (inactive) | 0.792 (inactive) | -1.51 (inactive) | 1.76 | -2.03 (inactive) | 0.213 (inactive) | -0.949
CCOC(=O)[C@H](CC(C)C)NC(=O)CCC1CC(OC(=O)NCc2cccc3ccccc23)CC2(CCCC(COC(=O)NCc3ccncc3)O2)O1 (stereo not given in full) | 0.432 (inactive) | -0.142 | 7.59 (inactive) | 1.02 (inactive) | -0.416 (inactive) | 0.42 (inactive) | 0.351 | 0.402 (inactive) | 0.142 (inactive) | 0.365
